Data on 9 compounds can be found in PubChem BioAssay (NCI).

The structures appear in SMILES notation. Compounds without any hit were thinned out: in the full panel of roughly 83,000, 20% have a hit.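 Percent growth is the endpoint: 0 to 100 indicates growth inhibition (40 means 60% inhibition), 0 means no net growth, and negative values indicate cell death.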 Values without a mark were called inactive. Calls of active or inactive are those of the source. Rule for the calls: active = growth percent below 10; inactive = the rest.

Test systems include SR leukemia; OVCAR-8 ovarian; OVCAR-5 ovarian; OVCAR-4 ovarian; SK-OV-3 ovarian; IGROV1 ovarian; OVCAR-3 ovarian; HS 578T breast; NCI/ADR-RES ovarian; T-47D breast; BT-549 breast; MDA-MB-435 melanoma; SW-620 colon; MCF7 breast; HCT-116 colon; HCC-2998 colon; KM12 colon; RPMI-8226 leukemia.
Common to all, as to assay: NCI-60 one-dose screen, 48 h (100 = growth as untreated, 0 = no growth, -100 = all killed)
What all share (settings): 10 µM unless noted

As to `CN(C)CCNC(=O)n1cc(-c2ccncc2)c(-c2cc(O)cc(Cl)c2)n1`, the growth was 29.6% in the experiment on SR leukemia; 86.9% with OVCAR-8 ovarian; 106% with OVCAR-5 ovarian; 118% in the experiment on OVCAR-4 ovarian; 90.8% in the experiment on SK-OV-3 ovarian; 107% in the experiment with IGROV1 ovarian. The growth in the experiment on OVCAR-3 ovarian is 109%; in the experiment with HS 578T breast, 93.3%; with NCI/ADR-RES ovarian, 100%; in the experiment with T-47D breast, 106%; in the experiment on BT-549 breast, 102%; in the experiment on MDA-MB-435 melanoma, 51.1%. Besides, the growth in the experiment on SW-620 colon was 109%; in the experiment on MCF7 breast, 102%; in the experiment on HCT-116 colon, 86.2%; in the experiment with HCC-2998 colon, 119%; with KM12 colon it was 106%.

Consider `CCCCn1cnc2c(SCc3ccc([N+](=O)[O-])cc3)nc(N)nc21`, for which the growth in the experiment on SR leukemia is 37.6%; in the experiment with OVCAR-8 ovarian, 90.9%; in the experiment with OVCAR-5 ovarian, 91.5%; in the experiment with OVCAR-4 ovarian, 76.3%; in the experiment on SK-OV-3 ovarian it was 116%; in the experiment on IGROV1 ovarian, 90.3%. For the same compound, the growth is 98.4% in the experiment on OVCAR-3 ovarian; 107% in the experiment on HS 578T breast; 89.3% with NCI/ADR-RES ovarian; 80% in the experiment with T-47D breast; 90.4% in the experiment with BT-549 breast; 98% in the experiment on MDA-MB-435 melanoma. Further, the growth with SW-620 colon was 109%; in the experiment with MCF7 breast it was 91.2%; with HCT-116 colon, 92.5%; with HCC-2998 colon it was 90.7%; with KM12 colon it was 97.9%.

With `CCN(CC)CCNC(=O)n1cc(-c2ccncc2)c(-c2ccc(Cl)c(OC)c2)n1`, the growth in the experiment with SR leukemia is 80.7%; in the experiment on OVCAR-8 ovarian, 31%; with OVCAR-5 ovarian it was 98.8%; in the experiment with OVCAR-4 ovarian, 92.6%; with SK-OV-3 ovarian it was 75.5%; with IGROV1 ovarian, 88.8%. In addition, the growth in the experiment with OVCAR-3 ovarian was 101%; with HS 578T breast, 90.1%; in the experiment on NCI/ADR-RES ovarian, 83.5%; in the experiment on T-47D breast, 69.2%; with BT-549 breast it was 96.3%; in the experiment with MDA-MB-435 melanoma, 97.2%. In addition, the growth with SW-620 colon is 113%; in the experiment with HCT-116 colon, 84%; with HCC-2998 colon, 99%; in the experiment with KM12 colon it was 103%.

For `CC(=O)C1CCC2C3CC(C)=C4CC(O)CCC4(C)C3CCC12C` (configuration not stated), the growth in the experiment with SR leukemia was 89.9%; with OVCAR-8 ovarian, 106%; in the experiment on OVCAR-5 ovarian it was 112%; in the experiment with OVCAR-4 ovarian, 93.4%; in the experiment on SK-OV-3 ovarian, 112%; in the experiment on IGROV1 ovarian it was 104%. The growth is 113% with OVCAR-3 ovarian; 103% in the experiment on HS 578T breast; 101% in the experiment on NCI/ADR-RES ovarian; 100% in the experiment with BT-549 breast; 109% in the experiment with MDA-MB-435 melanoma; 118% in the experiment with SW-620 colon. The growth in the experiment on MCF7 breast is 100%; in the experiment with HCT-116 colon, 90.7%; in the experiment on HCC-2998 colon it was 98.8%; in the experiment on KM12 colon it was 109%.

For the compound `O=C(O)CSc1ccc(NCc2oc(CO)cc(=O)c2O)cc1`, the growth in the experiment on SR leukemia is 81.8%; with OVCAR-8 ovarian, 102%; with OVCAR-5 ovarian, 102%; in the experiment with OVCAR-4 ovarian it was 103%; with SK-OV-3 ovarian, 98.7%; in the experiment on IGROV1 ovarian it was 105%. In addition, the growth in the experiment with OVCAR-3 ovarian was 110%; with HS 578T breast, 90.9%; with NCI/ADR-RES ovarian, 94.3%; with T-47D breast, 108%; with BT-549 breast, 92.8%; with MDA-MB-435 melanoma it was 116%. Moreover, the growth in the experiment with SW-620 colon was 105%; in the experiment with MCF7 breast, 93.8%; in the experiment on HCT-116 colon, 95.2%; in the experiment with HCC-2998 colon it was 99.9%; in the experiment on KM12 colon, 100%.

Turning to `Cc1cccc(/C=N/n2c(-c3ccc(Cl)cc3)nc3c(Br)cc(Br)cc3c2=O)c1`, the growth is 73.1% in the experiment on SR leukemia; 32.5% in the experiment on OVCAR-8 ovarian; 50.2% in the experiment with OVCAR-5 ovarian; -3.16% (active) with OVCAR-4 ovarian; 39.5% in the experiment on SK-OV-3 ovarian; 31.9% in the experiment on IGROV1 ovarian. The growth was 38.2% in the experiment with OVCAR-3 ovarian; 65.1% in the experiment with HS 578T breast; 30.5% with NCI/ADR-RES ovarian; 44.4% with T-47D breast; 88% with BT-549 breast; 66% in the experiment on MDA-MB-435 melanoma. Besides, the growth in the experiment on SW-620 colon was 59.1%; in the experiment with MCF7 breast, 36.7%; in the experiment on HCT-116 colon, 22.2%; with HCC-2998 colon, 55.6%; in the experiment on KM12 colon, 52.4%.

For the compound `CCCCCCCCCCCC1=NC(C)(C)CN1CC(C)O` (configuration not stated), the growth with SR leukemia was -61.4% (active); with OVCAR-8 ovarian, 81.7%; in the experiment with OVCAR-5 ovarian it was 92.5%; with OVCAR-4 ovarian, 70.2%; in the experiment with SK-OV-3 ovarian, 82.6%; in the experiment with IGROV1 ovarian, 30%. Also, the growth in the experiment on OVCAR-3 ovarian was 73.9%; in the experiment on NCI/ADR-RES ovarian it was 87%; with BT-549 breast it was 67.8%; in the experiment on MDA-MB-435 melanoma, -7.43% (active); in the experiment with SW-620 colon it was 52%; in the experiment with HCT-116 colon, 22.8%. In addition, the figures for the growth in the experiment with HCC-2998 colon and with KM12 colon were -60.8% (active) and 34%, respectively.

Regarding `CCN(CC)c1ccc2c(cc1=O)[C@@H](NC(C)=O)CCc1cc(OC)c(OC)c(OC)c1-2`, the growth is 14.9% in the experiment with RPMI-8226 leukemia; 12.3% with OVCAR-8 ovarian; 54.1% with OVCAR-5 ovarian; 48.2% in the experiment with OVCAR-4 ovarian; 24.3% in the experiment on SK-OV-3 ovarian; 28% in the experiment with IGROV1 ovarian. Further, the growth was -24.9% (active) with OVCAR-3 ovarian; 40.5% in the experiment with HS 578T breast; 85.7% in the experiment with NCI/ADR-RES ovarian; 82.2% in the experiment with T-47D breast; 1.73% (active) with BT-549 breast; -43.9% (active) in the experiment with MDA-MB-435 melanoma. Also, the growth in the experiment on SW-620 colon is 23.3%; in the experiment with MCF7 breast it was 14.9%; with HCT-116 colon, 3.75% (active); with HCC-2998 colon it was 22.9%; in the experiment with KM12 colon it was 5.97% (active).

Consider `Cc1cc(N)cc(C)c1-c1c(Br)cc(N)cc1Br`, for which the growth with SR leukemia is 9.99% (active); with OVCAR-8 ovarian it was 31%; with OVCAR-5 ovarian it was 45.9%; in the experiment with SK-OV-3 ovarian, 6.33% (active); with IGROV1 ovarian, 21%; with OVCAR-3 ovarian it was 1.61% (active). Besides, the growth with HS 578T breast was 34.1%; in the experiment with NCI/ADR-RES ovarian, -1.83% (active); in the experiment with T-47D breast it was 36.3%; in the experiment with BT-549 breast, 35.8%; in the experiment on MDA-MB-435 melanoma, -44.3% (active); in the experiment on SW-620 colon it was 34.5%. Also, the growth is 27.1% with MCF7 breast, 23.3% with HCT-116 colon, 42.3% with HCC-2998 colon and 23.8% in the experiment on KM12 colon.
